# According to PubChem BioAssay (NCATS):
# Results filed as inconclusive are left out. A call without a number means that no potency is given here. Active and inactive are the calls of the source. Calls come from the whole dose curve; as a rule, active = well fitted inhibition curve with a large enough effect; inconclusive = small, poorly fitted or top-dose-only effect; inactive = flat fitted curve, though single readings scatter.
# What was measured:
# Test in all cases: qHTS profiling for inhibitors of Plasmodium falciparum proliferation (AID 504749); note: nearly all actives have a fitted effect of over 60% in size
# Details in all cases: P. falciparum in erythrocytes, SYBR Green DNA, 72 h; series mostly up to 28.7 µM
# 3D7 = system: 3D7
# Summary of the method: (§1)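 Readout was DNA-dye fluorescence from lysed cultures, ex 485/em 535 nm. Parasitized red cells had grown 72 h with compound; data scaled between 0.29 uM artemisinin and DMSO wells and corrected using vehicle-only plates.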
# 7G8 = system: 7G8
# Summary of the method: as §1
# AA1029 = system: AA1029
# Summary of the method: as §1
# AS120 = system: AS120
# Summary of the method: as §1
# ATS189 = system: ATS189
# Summary of the method: as §1
# ATS95 = system: ATS95
# Summary of the method: as §1
# CP185 = system: CP185
# Summary of the method: as §1
# CP191 = system: CP191
# Summary of the method: as §1
# CP238 = system: CP238
# Summary of the method: as §1
# CP247 = system: CP247
# Summary of the method: as §1
# CP265 = system: CP265
# Summary of the method: as §1
# DFO2036 = system: DFO2036
# Summary of the method: as §1
# FAB9 = system: FAB9
# Summary of the method: as §1
# HB3 = system: HB3
# Summary of the method: as §1
# PAD = system: PAD
# Summary of the method: as §1
# PC15 = system: PC15
# Summary of the method: as §1
# PC49 = system: PC49
# Summary of the method: as §1
# TAB109 = system: TAB109
# Summary of the method: as §1
# TAB113 = system: TAB113
# Summary of the method: as §1
# TAB165 = system: TAB165
# Summary of the method: as §1
# Potency is the fitted concentration of half-maximal effect.
SMILES,Potency (3D7),Potency (7G8),Potency (AA1029),Potency (AS120),Potency (ATS189),Potency (ATS95),Potency (CP185),Potency (CP191),Potency (CP238),Potency (CP247),Potency (CP265),Potency (DFO2036),Potency (FAB9),Potency (HB3),Potency (PAD),Potency (PC15),Potency (PC49),Potency (TAB109),Potency (TAB113),Potency (TAB165)
CC(C)CN(C[C@@H](O)[C@H](Cc1ccccc1)NC(=O)O[C@H]1CCOC1)S(=O)(=O)c1ccc(N)cc1,inactive,10 µM (active),inactive,inactive,inactive,inactive,inactive,inactive,inactive,inactive,inactive,inactive,inactive,inactive,inactive,inactive,inactive,inactive,inactive,inactive
CC(C)CN(C[C@@H](OP(=O)(O)O)[C@H](Cc1ccccc1)NC(=O)O[C@@H]1CCOC1)S(=O)(=O)c1ccc(N)cc1,inactive,inactive,inactive,inactive,inactive,inactive,inactive,inactive,inactive,inactive,inactive,inactive,inactive,inactive,inactive,inactive,inactive,inactive,inactive,inactive
O=C(O)c1cc(O)c2c(c1)[C@H]([C@H]1c3cc(C(=O)O)cc(O)c3C(=O)c3c(O[C@@H]4OC(CO)C(O)C(O)C4O)cccc31)c1cccc(O[C@@H]3OC(CO)C(O)C(O)C3O)c1C2=O (stereo not given in full),inactive,inactive,inactive,inactive,inactive,inactive,inactive,inactive,inactive,inactive,inactive,inactive,inactive,inactive,inactive,inactive,inactive,inactive,inactive,inactive
CCC(C)n1ncn(-c2ccc(N3CCN(c4ccc(OCC5COC(Cn6cncn6)(c6ccc(Cl)cc6Cl)O5)cc4)CC3)cc2)c1=O (stereo not given),3.16 µM (active),3.55 µM (active),inactive,inactive,inactive,inactive,inactive,inactive,inactive,inactive,inactive,inactive,inactive,inactive,inactive,inactive,inactive,inactive,inactive,inactive
